This is an account of results in PubChem BioAssay (EPA / NIEHS).

Assay [1] is described as follows: ATG_TAL_CIS: Attagene CIS-FACTORIAL HepG2 Assay for human TAL Basal Promoter (AID 2282966; active = hit-call score of the fitted dose curve at least 0.9, where 1 is the maximum; inactive = score below 0.9;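 also: background control endpoint measuring basal TAL promoter reporter mRNA not a specific factor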). Particulars: HepG2 Attagene cis-factorial TAL promoter reporter; actives raise or lower the signal. The gist of the method:
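Background-control endpoint: basal TAL promoter reporter transcripts in transiently transfected HepG2, measured 24 h after dosing. Read-out by RT-PCR with fluorescent primer extension and capillary electrophoresis; gain or loss of signal fitted relative to DMSO.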

Assay [2] can be described thus: ATG_TGFb_CIS: Attagene CIS-FACTORIAL HepG2 Assay for human Transforming Growth Factor (TGF) (AID 2282967; active = hit-call score of the fitted dose curve at least 0.9, where 1 is the maximum; inactive = score below 0.9). The note with it: HepG2 Attagene CIS TGFb reporter, mRNA transcription; actives raise or lower the signal. A digest of the protocol:
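Liver HepG2 line, cis-factorial reporter panel, 24 h dosing. Quantitation: RT-PCR products labeled with 6-FAM, cut with HpaI, resolved by capillary electrophoresis; DMSO-referenced bidirectional analysis.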

A short description of assay [3]: ATG_VDRE_CIS: Attagene CIS-FACTORIAL HepG2 Assay for human Vitamin D Receptor Element (VDRE) (AID 2282968; active = hit-call score of the fitted dose curve at least 0.9, where 1 is the maximum; inactive = score below 0.9). The note with it: HepG2 VDRE cis-reporter transcription, actives raise or lower the signal. The gist of the method:
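Measures endogenous factor activity through cis-element-driven reporter transcripts in transiently transfected HepG2. Cells are treated 24 h; reporter mRNA is quantified by RT-PCR and capillary electrophoresis; fitting is bidirectional.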

Assay [4] has as its target Nuclear receptor subfamily 1 group I member 3 (Homo sapiens) (UniProt Q14994). Put plainly: ATG_CAR_TRANS: Attagene TRANS-FACTORIAL HepG2 Assay for human Constitutive Androstane Receptor (CAR) (AID 2282969).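 Also: activators raise reporter mRNA above DMSO so AC50 marks induction.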 The note with it: HepG2 Attagene TRANS-FACTORIAL CAR reporter. A digest of the protocol:
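Signal is reporter mRNA induction relative to DMSO, measured 24 h after dosing by RT-PCR with fluorescent primer extension and capillary electrophoresis. Human HepG2 liver cells carried transiently transfected chimeric NR-Gal4/GAL4-UAS reporter constructs.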

For assay [5], the target named is X-box-binding protein 1 (Homo sapiens) (UniProt P17861). Put plainly: ATG_Xbp1_CIS: Attagene CIS-FACTORIAL HepG2 Assay for human X-box Binding Protein 1 (XBP1) (AID 2282972; active = hit-call score of the fitted dose curve at least 0.9, where 1 is the maximum; inactive = score below 0.9). The note with it: HepG2 XBP1 cis-element reporter, Attagene multiplex; actives raise or lower the signal. The gist of the method:
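Multiplexed cis-reporter readout in transfected HepG2 liver cells. Exposure lasted 24 hours. Activity in either direction was fitted against DMSO as negative control and baseline.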

The nature of assay [6]: ATG_GAL4_TRANS: Attagene TRANS-FACTORIAL HepG2 Assay for GAL4 (Internal Marker) (AID 2282976). Particulars: HepG2 Attagene TRANS GAL4 internal marker reporter. A digest of the protocol:
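In transfected human HepG2 liver cells dosed 24 h, GAL4 reporter mRNA serves as a baseline marker. Detection by RT-PCR with fluorescent capillary electrophoresis, activity fitted upward relative to DMSO.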

For assay [7], the target named is Estrogen-related receptor gamma (Homo sapiens) (UniProt P62508). Put plainly: ATG_ERRg_TRANS: Attagene TRANS-FACTORIAL HepG2 Assay for human Estrogen-Related Receptor gamma (ERRg) (AID 2282977).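 Also: hits increase reporter signal over DMSO so potencies reflect activators.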 The note with it: HepG2 Attagene TRANS reporter, ERRg transactivation. The gist of the method: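 Readout: fluorescent reporter-mRNA fragments resolved by capillary electrophoresis after RT-PCR and HpaI cut. Cells: transiently transfected HepG2 carrying GAL4-UAS reporters driven by exogenous NR-Gal4 chimeras, dosed 24 h. Activity fitted upward relative to DMSO baseline.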

Assay [8] addresses Bile acid receptor (Homo sapiens) (UniProt Q96RI1). Put plainly: ATG_FXR_TRANS: Attagene TRANS-FACTORIAL HepG2 Assay for Farnesoid X Receptor (FXR) (AID 2282979).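 Also: hits raise reporter mRNA above DMSO so AC50 marks FXR activation.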 Particulars: HepG2 Attagene TRANS FXR-GAL4 reporter transcription. A digest of the protocol: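 Reporter transcripts from transfected HepG2 cells were measured 24 h after dosing, using RT-PCR with capillary electrophoresis of 6-FAM-labelled fragments. The read-out reflects activity of exogenous FXR-Gal4 chimera on GAL4-UAS units, with induction relative to DMSO.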

Assay [9] concerns the target Oxysterols receptor LXR-alpha (Homo sapiens) (UniProt Q13133). Put plainly: ATG_LXRa_TRANS: Attagene TRANS-FACTORIAL HepG2 Assay for human Liver X Receptor alpha (LXRa) (AID 2282980). The note with it: HepG2 Attagene TRANS reporter, LXRa transactivation. The gist of the method:
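Chemical-induced reporter mRNA measured by RT-PCR with fluorescent labelling and capillary electrophoresis after 24 h dosing of transiently transfected HepG2 cells expressing exogenous NR-Gal4 chimeras; increases scored against DMSO baseline.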

For assay [10], the target named is Oxysterols receptor LXR-beta (Homo sapiens) (UniProt P55055). Put plainly: ATG_LXRb_TRANS: Attagene TRANS-FACTORIAL HepG2 Assay for human Liver X Receptor beta (LXRb) (AID 2282981). The note with it: HepG2 Attagene TRANS GAL4-LXRb reporter, mRNA. The gist of the method: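 After 24 h of chemical treatment, transfected HepG2 cells yield total RNA; reporter cDNA is PCR-amplified, FAM-labelled, HpaI-cut and run on capillary electrophoresis. Signal reflects chimeric LXRb-Gal4 activity on GAL4-UAS reporters.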

The target in assay [11] is Hepatocyte nuclear factor 4-alpha (Homo sapiens) (UniProt P41235). Put plainly: ATG_HNF4a_TRANS: Attagene TRANS-FACTORIAL HepG2 Assay for human Hepatocyte Nuclear Factor 4 alpha (HNF4a) (AID 2282982). Particulars: HepG2 HNF4a transactivation reporter, mRNA readout. The gist of the method: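 Multiplexed reporter assay: transfected HepG2, 24 h exposure, total RNA → oligo(dT) RT → PCR → 6-FAM extension → HpaI digest → CE fluorescence. DMSO = negative control.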

Assay [12] in a line: ATG_M_06_TRANS: Attagene TRANS-FACTORIAL HepG2 Assay for M06 Transcription Factor (Internal Marker) (AID 2282983). The note with it: HepG2 Attagene TRANS M06 internal marker reporter. The gist of the method: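 Background-control reporter readout: after 24 h chemical exposure of transiently transfected HepG2 (GAL4-UAS reporter units), mRNA quantified by RT-PCR with fluorescent labeling and capillary electrophoresis. Gain-of-signal fitting against DMSO baseline.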

Assay [13] in a line: ATG_M_32_TRANS: Attagene TRANS-FACTORIAL HepG2 Assay for M32 Transcription Factor (Internal Marker) (AID 2282984). The note with it: HepG2 Attagene TRANS M32 internal marker reporter. A digest of the protocol: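 Cell-based TRANS-format assay in HepG2: exogenous chimeric GAL4 reporter units transiently expressed, compounds applied 24 h. Reporter mRNA detected by RT-PCR plus capillary electrophoresis; this readout is an internal background marker.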

The target in assay [14] is Nuclear receptor subfamily 4 group A member 2 (Homo sapiens) (UniProt P43354). Put plainly: ATG_NURR1_TRANS: Attagene TRANS-FACTORIAL HepG2 Assay for human Nuclear Receptor Related Protein 1 (NURR1) (AID 2282985). Particulars: HepG2 Attagene TRANS reporter, mRNA readout. A digest of the protocol: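 Measures transcriptional activation by an exogenous NR-Gal4 chimera in transfected HepG2 liver cells. After 24 h, reporter RNA is reverse-transcribed, amplified and resolved by capillary electrophoresis; DMSO defines baseline.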

The target of assay [15] is Transcriptional activator Myb (Homo sapiens) (UniProt P10242). Put plainly: ATG_Myb_CIS: Attagene CIS-FACTORIAL HepG2 Assay for human Myeloblastosis (Myb) Proto-Oncogene Transcription Factor (AID 2282986; active = hit-call score of the fitted dose curve at least 0.9, where 1 is the maximum; inactive = score below 0.9). Particulars: HepG2 Attagene CIS-FACTORIAL Myb reporter transcription; actives raise or lower the signal. A digest of the protocol: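 Reporter transcript levels, quantified by fluorescent RT-PCR and capillary electrophoresis, serve as the read-out. Transfected HepG2 cells carrying cis-promoter reporter units are dosed for 24 hours, and curves are fitted bidirectionally against DMSO controls.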

Assay [16] has as its target Nuclear respiratory factor 1 (Homo sapiens) (UniProt Q16656). Put plainly: ATG_NRF1_CIS: Attagene CIS-FACTORIAL HepG2 Assay for human Nuclear Respiratory Factor 1 (NRF1) Orphan Gene (AID 2282987; active = hit-call score of the fitted dose curve at least 0.9, where 1 is the maximum; inactive = score below 0.9). Particulars: HepG2 NRF1 cis-element reporter, Attagene multiplex; actives raise or lower the signal. A digest of the protocol:
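Multiplexed cis-reporter assay, HepG2 cells, 24 h treatment. Total RNA → oligo(dT) RT → PCR with reporter-specific primers → 6-FAM primer extension → HpaI cut → CE. Bidirectional fit vs DMSO.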

Assay [17] is described as follows: ATG_M_19_TRANS: Attagene TRANS-FACTORIAL HepG2 Assay for M19 Transcription Factor (Internal Marker) (AID 2282974). Particulars: HepG2 Attagene TRANS-FACTORIAL M19 internal marker reporter. A digest of the protocol: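 Fluorescence of 6-FAM-labelled reporter cDNA fragments, separated by capillary electrophoresis, served as the readout. These derived from HepG2 cells carrying transfected GAL4-UAS reporter units after 24 h dosing, with DMSO as negative control.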

Assay [18] concerns the target Glucocorticoid receptor (Homo sapiens) (UniProt P04150). Put plainly: ATG_GR_TRANS: Attagene TRANS-FACTORIAL HepG2 Assay for human Glucocorticoid Receptor (GR) (AID 2282978).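 Also: activators score as hits since higher reporter transcript over DMSO is fitted.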 The note with it: HepG2 Attagene TRANS GR reporter, mRNA transcription. A digest of the protocol: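 Fluorescent capillary-electrophoresis quantitation of reporter mRNA is the readout, taken 24 h after dosing human HepG2 cells carrying transiently transfected GAL4-UAS reporter units activated by chimeric NR-GAL4 fusions; activity scored as induction over DMSO.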

Assay [19] concerns the target Steroid hormone receptor ERR1 (Homo sapiens) (UniProt P11474). Put plainly: ATG_ERRa_TRANS: Attagene TRANS-FACTORIAL HepG2 Assay for human Estrogen-Related Receptor alpha (ERRa) (AID 2282971). Particulars: HepG2 Attagene TRANS reporter, ERRa transactivation. The gist of the method:
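Reporter transcripts from ERRa-Gal4 chimera activity measured in transiently transfected human HepG2 cells 24 hours after dosing, using RT-PCR with 6-FAM primer extension, HpaI digestion and capillary electrophoresis; DMSO is baseline.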

Results filed as inconclusive are left out. Active and inactive are the calls of the source. The calls were made as follows, unless noted: active = hit-call score of the fitted dose curve at least 0.9, where 1 is the maximum; inconclusive = response in the unintended direction; inactive = score below 0.9.

As a reminder, the AC50 is the concentration giving half of the maximal activity seen.

Sequence of Oxysterols receptor LXR-alpha (Homo sapiens) (Q13133 whole entry, looked up, the tested form may be a part): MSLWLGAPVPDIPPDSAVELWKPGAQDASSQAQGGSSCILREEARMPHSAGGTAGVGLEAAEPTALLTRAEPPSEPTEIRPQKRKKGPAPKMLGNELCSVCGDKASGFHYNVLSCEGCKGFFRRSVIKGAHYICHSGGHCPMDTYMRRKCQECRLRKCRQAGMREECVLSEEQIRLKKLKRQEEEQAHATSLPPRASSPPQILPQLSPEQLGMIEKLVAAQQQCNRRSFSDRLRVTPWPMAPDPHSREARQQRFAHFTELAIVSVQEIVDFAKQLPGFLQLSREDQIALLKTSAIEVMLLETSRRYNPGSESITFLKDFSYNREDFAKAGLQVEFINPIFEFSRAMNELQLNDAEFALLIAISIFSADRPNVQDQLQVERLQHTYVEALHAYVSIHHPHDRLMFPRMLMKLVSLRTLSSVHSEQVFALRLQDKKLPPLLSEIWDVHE
Sequence of X-box-binding protein 1 (Homo sapiens) (P17861 whole entry, looked up): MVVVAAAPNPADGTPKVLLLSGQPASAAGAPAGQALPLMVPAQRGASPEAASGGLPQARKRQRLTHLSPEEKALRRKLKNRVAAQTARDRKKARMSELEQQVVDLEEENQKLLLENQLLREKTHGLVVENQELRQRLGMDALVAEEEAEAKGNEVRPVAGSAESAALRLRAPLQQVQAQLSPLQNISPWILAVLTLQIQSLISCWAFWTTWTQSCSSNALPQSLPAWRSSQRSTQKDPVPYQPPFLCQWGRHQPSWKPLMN
Sequence of Bile acid receptor (Homo sapiens) (Q96RI1 whole entry, looked up, the tested form may be a part): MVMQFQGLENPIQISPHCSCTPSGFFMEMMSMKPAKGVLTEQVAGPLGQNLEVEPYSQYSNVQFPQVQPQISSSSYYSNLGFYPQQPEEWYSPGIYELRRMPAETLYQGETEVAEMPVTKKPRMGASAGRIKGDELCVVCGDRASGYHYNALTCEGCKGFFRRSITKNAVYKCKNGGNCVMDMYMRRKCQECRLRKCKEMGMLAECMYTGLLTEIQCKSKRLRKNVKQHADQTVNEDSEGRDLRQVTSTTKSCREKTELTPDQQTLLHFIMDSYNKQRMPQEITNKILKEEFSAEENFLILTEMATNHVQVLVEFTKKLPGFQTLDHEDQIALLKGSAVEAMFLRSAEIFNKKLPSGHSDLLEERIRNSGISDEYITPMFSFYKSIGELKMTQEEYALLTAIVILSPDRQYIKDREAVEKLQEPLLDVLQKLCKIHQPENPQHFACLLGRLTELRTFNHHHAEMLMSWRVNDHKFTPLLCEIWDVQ
Sequence of Nuclear respiratory factor 1 (Homo sapiens) (Q16656 whole entry, looked up): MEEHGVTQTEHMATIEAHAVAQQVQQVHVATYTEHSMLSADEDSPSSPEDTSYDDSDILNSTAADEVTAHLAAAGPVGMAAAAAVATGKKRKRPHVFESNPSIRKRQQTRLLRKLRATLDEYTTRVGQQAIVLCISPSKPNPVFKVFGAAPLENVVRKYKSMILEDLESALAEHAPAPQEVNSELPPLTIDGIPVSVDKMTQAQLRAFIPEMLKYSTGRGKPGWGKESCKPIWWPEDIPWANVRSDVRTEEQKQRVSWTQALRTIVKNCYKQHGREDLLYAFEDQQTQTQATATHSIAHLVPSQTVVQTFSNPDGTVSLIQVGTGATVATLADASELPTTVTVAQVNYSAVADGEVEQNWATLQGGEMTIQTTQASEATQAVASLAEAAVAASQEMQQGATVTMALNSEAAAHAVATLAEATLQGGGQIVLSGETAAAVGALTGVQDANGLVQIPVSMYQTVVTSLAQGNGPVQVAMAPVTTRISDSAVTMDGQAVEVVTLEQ
Sequence of Hepatocyte nuclear factor 4-alpha (Homo sapiens) (P41235 whole entry, looked up): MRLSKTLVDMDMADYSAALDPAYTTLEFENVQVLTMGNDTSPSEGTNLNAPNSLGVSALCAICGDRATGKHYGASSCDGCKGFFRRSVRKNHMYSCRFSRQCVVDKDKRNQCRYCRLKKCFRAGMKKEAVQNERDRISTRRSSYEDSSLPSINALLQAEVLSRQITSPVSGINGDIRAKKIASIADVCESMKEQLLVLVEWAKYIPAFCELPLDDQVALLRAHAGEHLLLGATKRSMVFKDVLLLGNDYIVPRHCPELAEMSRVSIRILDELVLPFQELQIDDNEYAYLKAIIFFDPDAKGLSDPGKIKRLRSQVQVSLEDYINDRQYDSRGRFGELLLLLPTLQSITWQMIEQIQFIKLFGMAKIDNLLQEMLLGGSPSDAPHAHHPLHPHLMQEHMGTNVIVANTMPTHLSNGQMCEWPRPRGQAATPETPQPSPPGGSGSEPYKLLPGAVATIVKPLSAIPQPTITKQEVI
Sequence of Estrogen-related receptor gamma (Homo sapiens) (P62508 whole entry, looked up, the tested form may be a part): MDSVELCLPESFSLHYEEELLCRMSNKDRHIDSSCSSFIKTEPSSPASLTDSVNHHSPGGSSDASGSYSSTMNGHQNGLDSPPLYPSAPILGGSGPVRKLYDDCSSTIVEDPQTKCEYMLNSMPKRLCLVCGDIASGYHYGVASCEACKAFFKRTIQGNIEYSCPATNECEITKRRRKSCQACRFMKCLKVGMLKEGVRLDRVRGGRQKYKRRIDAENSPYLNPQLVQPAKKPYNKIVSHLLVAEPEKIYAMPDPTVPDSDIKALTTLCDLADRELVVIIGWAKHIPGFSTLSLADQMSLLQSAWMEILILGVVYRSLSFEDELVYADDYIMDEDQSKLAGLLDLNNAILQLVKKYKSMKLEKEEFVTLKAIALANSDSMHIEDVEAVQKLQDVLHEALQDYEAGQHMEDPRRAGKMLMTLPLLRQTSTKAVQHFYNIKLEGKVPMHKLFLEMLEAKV
Sequence of Glucocorticoid receptor (Homo sapiens) (P04150 whole entry, looked up, the tested form may be a part): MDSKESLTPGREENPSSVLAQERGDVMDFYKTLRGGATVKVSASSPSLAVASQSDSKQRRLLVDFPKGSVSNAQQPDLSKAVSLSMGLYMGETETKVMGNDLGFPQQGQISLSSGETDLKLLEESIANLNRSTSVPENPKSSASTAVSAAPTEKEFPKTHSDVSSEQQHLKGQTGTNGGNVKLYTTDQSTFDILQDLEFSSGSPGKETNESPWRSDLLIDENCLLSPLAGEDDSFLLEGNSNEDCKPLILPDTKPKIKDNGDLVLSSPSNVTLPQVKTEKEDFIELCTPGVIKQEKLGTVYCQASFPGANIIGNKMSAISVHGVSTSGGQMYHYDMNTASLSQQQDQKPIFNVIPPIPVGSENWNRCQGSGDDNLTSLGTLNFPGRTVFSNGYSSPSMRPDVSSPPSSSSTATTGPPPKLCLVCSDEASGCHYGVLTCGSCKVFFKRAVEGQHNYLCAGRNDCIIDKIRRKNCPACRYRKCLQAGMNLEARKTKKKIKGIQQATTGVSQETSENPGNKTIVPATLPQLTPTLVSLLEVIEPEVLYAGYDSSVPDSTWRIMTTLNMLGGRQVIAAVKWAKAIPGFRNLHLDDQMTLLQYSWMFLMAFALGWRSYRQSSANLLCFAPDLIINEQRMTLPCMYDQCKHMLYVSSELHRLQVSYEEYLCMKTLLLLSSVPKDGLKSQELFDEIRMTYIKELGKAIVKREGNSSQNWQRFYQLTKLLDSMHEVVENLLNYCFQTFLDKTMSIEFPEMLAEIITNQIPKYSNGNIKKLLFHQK
Sequence of Nuclear receptor subfamily 4 group A member 2 (Homo sapiens) (P43354 whole entry, looked up, the tested form may be a part): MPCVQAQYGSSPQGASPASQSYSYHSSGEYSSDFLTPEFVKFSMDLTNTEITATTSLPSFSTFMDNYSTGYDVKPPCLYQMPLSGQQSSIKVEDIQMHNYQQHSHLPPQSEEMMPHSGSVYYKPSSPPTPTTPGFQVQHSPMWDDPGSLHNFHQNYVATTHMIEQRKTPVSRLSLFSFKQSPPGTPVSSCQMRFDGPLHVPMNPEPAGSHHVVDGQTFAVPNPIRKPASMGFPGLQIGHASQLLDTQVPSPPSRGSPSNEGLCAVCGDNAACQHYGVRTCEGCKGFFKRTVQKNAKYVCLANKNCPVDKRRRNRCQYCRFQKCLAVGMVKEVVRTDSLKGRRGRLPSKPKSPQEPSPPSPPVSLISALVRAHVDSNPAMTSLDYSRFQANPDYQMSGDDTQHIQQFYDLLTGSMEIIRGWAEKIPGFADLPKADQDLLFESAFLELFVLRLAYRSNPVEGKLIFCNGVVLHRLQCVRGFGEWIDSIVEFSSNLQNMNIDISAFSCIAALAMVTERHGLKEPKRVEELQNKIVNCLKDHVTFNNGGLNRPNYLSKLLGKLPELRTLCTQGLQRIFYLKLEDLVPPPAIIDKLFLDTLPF
Sequence of Transcriptional activator Myb (Homo sapiens) (P10242 whole entry, looked up): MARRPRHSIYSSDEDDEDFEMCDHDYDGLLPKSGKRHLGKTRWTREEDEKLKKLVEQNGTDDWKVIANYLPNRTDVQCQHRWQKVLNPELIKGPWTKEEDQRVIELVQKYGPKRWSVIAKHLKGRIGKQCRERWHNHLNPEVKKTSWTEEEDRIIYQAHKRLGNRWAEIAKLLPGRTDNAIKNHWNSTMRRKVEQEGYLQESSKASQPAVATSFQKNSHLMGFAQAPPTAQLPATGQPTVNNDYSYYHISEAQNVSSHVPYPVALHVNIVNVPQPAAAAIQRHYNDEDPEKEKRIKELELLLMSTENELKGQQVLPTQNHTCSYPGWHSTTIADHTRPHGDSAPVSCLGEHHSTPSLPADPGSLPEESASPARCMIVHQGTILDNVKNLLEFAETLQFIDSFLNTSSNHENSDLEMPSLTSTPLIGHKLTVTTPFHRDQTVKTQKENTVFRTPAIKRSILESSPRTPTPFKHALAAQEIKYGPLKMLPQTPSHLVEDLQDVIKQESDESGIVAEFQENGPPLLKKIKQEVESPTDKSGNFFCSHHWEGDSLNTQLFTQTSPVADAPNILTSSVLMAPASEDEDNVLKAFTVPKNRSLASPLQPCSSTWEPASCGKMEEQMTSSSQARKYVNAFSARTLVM
Sequence of Nuclear receptor subfamily 1 group I member 3 (Homo sapiens) (Q14994 whole entry, looked up, the tested form may be a part): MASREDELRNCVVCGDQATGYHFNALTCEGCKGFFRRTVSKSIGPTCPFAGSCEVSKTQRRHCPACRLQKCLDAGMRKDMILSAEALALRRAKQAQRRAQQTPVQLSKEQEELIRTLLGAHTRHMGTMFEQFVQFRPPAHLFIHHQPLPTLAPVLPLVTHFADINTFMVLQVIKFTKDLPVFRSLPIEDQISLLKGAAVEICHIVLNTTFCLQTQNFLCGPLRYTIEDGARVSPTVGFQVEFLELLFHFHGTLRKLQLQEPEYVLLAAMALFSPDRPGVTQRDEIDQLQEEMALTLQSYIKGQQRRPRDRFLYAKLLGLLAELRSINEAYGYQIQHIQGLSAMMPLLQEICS

For the molecule `c1ccc(CCc2ccccc2)cc1`, the molecule was called inactive in assay [1], in assay [2], in assay [3], in assay [4], in assay [5] and in assay [6]. For the same molecule, the result in assay [7], in [8], in assay [9], in [10], in [11] and in [12] was inactive. Further, the molecule was classed as inactive in assay [13], in assay [14], in [15] and in assay [16].
For the molecule `O=C(c1ccccc1)C(O)c1ccccc1` (configuration not stated), the call in assay [1], in assay [2], in [3], in [4], in assay [5] and in [17] was inactive. Moreover, the outcome in assay [18], in assay [9], in [14], in [15] and in assay [16] was inactive.
With `CCOC(=O)COC(=O)c1cc(Oc2ccc(C(F)(F)F)cc2Cl)ccc1[N+](=O)[O-]`, the molecule was classed as inactive in assay [1], in assay [4], in [5], in assay [17], in assay [8] and in assay [9]. The result in assay [11], in assay [13], in assay [14], in assay [15] and in [16] was inactive. For the same molecule, the AC50 in [2] was 144 µM (active); in [3] it was 33.5 µM (active).
For `Cc1ccc(OC(=O)c2ccccc2O)cc1`, the molecule was called inactive in assay [1], in assay [2], in [3], in assay [4], in assay [5] and in assay [17]. The call in assay [7], in assay [12], in [13], in [14], in [15] and in assay [16] was inactive.
Regarding `Cc1c(C2(c3cc(Br)c(O)c(Br)c3C)OS(=O)(=O)c3ccccc32)cc(Br)c(O)c1Br`, the molecule was called inactive in assay [1], in [2], in assay [4], in [5], in assay [17] and in assay [6]. Also, the call in assay [7], in [18], in [9], in assay [11], in [13] and in [14] was inactive. In addition, the molecule was called inactive in assay [15] and in assay [16]. In assay [3], the AC50 is 22.7 µM (active).
`Oc1c(Cl)cc(Cl)c(Cl)c1Cc1c(O)c(Cl)cc(Cl)c1Cl`: the molecule was classed as inactive in assay [1], in assay [2], in assay [4], in [19], in [5] and in [17]. Further, the molecule was called inactive in assay [7], in assay [18], in assay [11], in [15] and in assay [16]. For the same molecule, the AC50 was 1.97 µM (active) in [3], 17.6 µM (active) in assay [8] and 11.1 µM (active) in assay [14].
With `CSCCC=O`, the result in assay [1], in [2], in assay [3], in assay [4], in [19] and in assay [5] was inactive. Besides, the outcome in assay [6], in assay [7], in [8], in [9], in assay [12] and in assay [15] was inactive. Also, the outcome in [16] was inactive.
Regarding `CCOc1ccc(NC(=O)CC(C)=O)cc1`, the molecule was called inactive in [1], in assay [2], in assay [3], in [4], in assay [5] and in assay [17]. Also, the molecule was called inactive in assay [7], in [10], in assay [11], in assay [12], in assay [13] and in assay [15]. Besides, the outcome in assay [16] was inactive.
